Data published in the supplement of paper PMC6555819.

What was measured:
Assay in all cases: PBM binding z-score (relative to random genomic background probes); higher = stronger binding; sequences stand for … in GC…GCGATTGACAGCGTAGAATGAAGG
[1] = system: RARb homodimer (NR concentration 270 nM)
How it was run: (§1)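 Random background probes are the reference for binding z-scores. These scores derive from regression-normalized fluorescence on custom Agilent 4×180K protein-binding microarrays incubated 1 h with ligand-free nuclear receptor dimers. Binding was detected with antibodies against each partner (one per run).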

[2] = system: RARg:RXRa (NR concentration 270 nM, RXRa partner concentration 90 nM)
How it was run: as §1

[3] = system: RARg homodimer (NR concentration 270 nM)
How it was run: as §1

[4] = system: RXRa DBDmut IVT, anti-RXR (DBD mutation: RXRa K156A/R161A, NR concentration 90 nM)
How it was run: as §1

[5] = system: RXRa homodimer (NR concentration 180 nM)
How it was run: as §1

[6] = system: THRa:RXRa (NR concentration 90 nM, RXRa partner concentration 90 nM)
How it was run: as §1

[7] = system: THRa homodimer (NR concentration 90 nM)
How it was run: as §1

[8] = system: VDR:RXRa (NR concentration 270 nM, RXRa partner concentration 90 nM)
How it was run: as §1

[9] = system: VDR homodimer (NR concentration 270 nM)
How it was run: as §1

Sequence | PBM binding z-score [1] | PBM binding z-score [2] | PBM binding z-score [3] | PBM binding z-score [4] | PBM binding z-score [5] | PBM binding z-score [6] | PBM binding z-score [7] | PBM binding z-score [8] | PBM binding z-score [9]
TGATTGAGGTTAAAGATCAGGGAACGTGGCGTCG | 1.01 | 2.5 | 1.35 | 0.759 | 3.67 | 2.57 | 0.317 | 1.94 | 0.679
GATACAGGGTCAGCTAGAGACCAGAGTATGGAAA | 2.5 | 4.48 | 4.19 | 0.915 | 3.99 | 2.5 | 0.211 | 2.23 | 0.881
CTCGAAAGGTGGGTTGAGGTGAGTATACGGATAA | 1.3 | 0.297 | 0.548 | -0.0446 | 0.396 | 4.18 | 1.75 | 0.817 | 0.756
ACTAGTTGGTCAGCTGAGGTCGCACACAATTCGG | 2.35 | 1.52 | 1.76 | 0.828 | 1.46 | 4.25 | 2.58 | 2.2 | 1.32
CCTACCGGGCCAAAAAGGTCATTGATGCCGATAA | 4.59 | 4.5 | 3.96 | 0.185 | 4.6 | 3.29 | 1.04 | 5.13 | 3.13
GCAACGAGGGCATTCGAGTTGATAGCATGGCGAT | 0.663 | 0.926 | 1.45 | 3.01 | 0.65 | 3.31 | -0.513 | 3.57 | 3.27
CAAAGTAGGTCAAAGGTCAAAGTCGAGCCAACCA | 5.32 | 8.87 | 7.72 | 3.17 | 10.4 | 4.54 | 1.22 | 6.63 | 3.8
GCTAGCTGGTCAGTAAAAGGTCACACACCGGTCG | 4.99 | 5.88 | 4.93 | 0.376 | 5.62 | 3.34 | 1.36 | 3.52 | 1.37
